Anthrax LF prot: anthrax lethal factor protease inhibition | 360,000 tested, 0.12% active | AID 588501 | P15917 | inhibition, % at 10 µM | multiplex microsphere protease cleavage assay, LF; note: plate controls were buffer without enzyme for full effect and enzyme alone for no effect
MazEF act: MazEF (E. coli) toxin RNase activation; 350,000 tested, 0.32% active; activation, % at 20 µM; FAM/BHQ RNA-DNA oligo cleavage fluorescence, 5 h; in the data active = activation above about 50%
Target sequence (P0AE70 whole entry, looked up): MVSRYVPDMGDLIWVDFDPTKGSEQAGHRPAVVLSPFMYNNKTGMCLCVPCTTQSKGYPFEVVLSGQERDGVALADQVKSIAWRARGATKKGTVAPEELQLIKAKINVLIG
Bead autofluor: flagged as autofluorescent in microsphere protease counterscreen; compound autofluorescence counterscreen, microsphere flow cytometry; active compounds read high; AID 624483; fluorescence intensity (concentration not given with the values); 360,000 tested, 3.1% active; in the data active = fluorescence intensity above about 16000; inconclusive = no clear call, values can overlap the other calls
BoNT-A LC inh2: inhibitors of Botulinum neurotoxin A light chain protease; multiplex microsphere protease substrate cleavage, flow cytometry; inhibition, % at 10 µM; 360,000 tested, 0.17% active; note: plate controls were buffer without enzyme for full effect and enzyme alone for no effect
BoNT-F LC inh: blocks Botulinum neurotoxin F light chain protease | Multiplex microsphere protease cleavage assay, flow cytometry | inhibition, % at 10 µM | 360,000 tested, 0.22% active; in the data active = inhibition above about 35%, passing the limit was not always enough; inconclusive = no clear call, values can overlap the other calls; note: plate controls were buffer without enzyme for full effect and enzyme alone for no effect
Starred values were filed as active, the others as inactive; ? = inconclusive; . = no result given. Hits are enriched below; roughly 3.7% of the tested compounds scored in any of these assays. Cut-off read from the data, not from the text of the source, unless noted: active = inhibition above about 30%; inconclusive = no clear call, values can overlap the other calls; inactive = below that.

SMILES	Anthrax LF prot	MazEF act	Bead autofluor	BoNT-A LC inh2	BoNT-F LC inh
COCCn1c(=O)[nH]c2cc(C(=O)N3CCN(c4ccccc4OC)CC3)ccc2c1=O	-4.7	1.5	3042	-1.4	-11.6
COc1cc(C2CC(=O)c3cnc(NC(=O)COc4ccccc4)nc3C2)cc(OC)c1OC (centres undefined)	-1.9	11.0	21520*	4.4	6.2
O=C(COC(=O)c1ccc(Cl)nc1)NC1CCCc2ccccc21 (centres undefined)	-7.0	-3.7	3607	-0.5	1.4
O=S1(=O)N=C(Oc2ccccc2)c2ccccc21	-0.5	5.9	23213*	0.8	-0.5
Cc1ccc(C(=O)NNC(=O)c2cc(OCC(F)(F)F)ccc2OCC(F)(F)F)cc1	-1.6	-2.8	21489*	?	-8.7
Cc1ccc(-c2csc3nc(C)n(N)c(=O)c23)o1	-0.9	3.1	22183*	?	0.1
O=C(NCc1cccnc1)c1ccc(Cl)c(Cl)c1	-1.9	5.0	2843	-0.3	-5.5
O=C(O)CCC(=O)Nc1cccc(C(=O)c2ccccc2)c1	-8.8	3.2	4945	0.1	0.0
CC(NC(=O)c1ccco1)c1cccc2ccccc12 (centres undefined)	-0.5	8.1	22307*	1.1	1.8
COc1cccc2c1Oc1ncccc1N(C(=O)CCC(=O)NCc1ccc(C)cc1)C2	-1.9	3.4	4615	0.1	4.2
CN(C)c1nc2ccc(OCCN3CCCCC3)cc2s1	0.1	-2.0	23663*	-1.0	-0.8
CCN(CC)C(=O)CSc1nc2ccccc2c(=O)n1CC	-0.2	13.2	2757	-0.2	2.4
N#Cc1ccc(CSc2nnc(COc3ccccc3)n2-c2ccccc2)cc1	-0.9	-7.9	24330*	-5.6	-9.4
CCOc1ccc2c(c1)n(CO)c(=S)n2CO	-3.5	8.5	22336*	?	1.7
Cc1ccc(-c2cc(-c3ccco3)c3c(N)c(C(=O)NN)oc3n2)cc1	-11.3	9.0	4125	-0.1	-22.4
C[C@@H]1CN([C@@H](C)CO)C(=O)CCCn2nncc2CO[C@@H]1CN(C)C(=O)Nc1ccccc1C(F)(F)F	-2.4	-0.7	2873	-0.1	3.9
C/C(CCC(C)C)=N\NS(=O)(=O)c1ccc(C)c([N+](=O)[O-])c1	-4.3	81.7*	4517	-0.3	1.2
C/C(CC(=O)Nc1cc(C)ccn1)=N\NC(=O)C(=O)Nc1cccc(C)c1	-1.4	194.7*	2190	0.0	-2.3
COc1ccc(C(=O)OCCCc2cc3ccccc3c(=O)o2)cc1	3.6	1.3	3011	0.0	-1.5
Cn1cnnc1SCC(=O)Nc1cc(C(F)(F)F)ccc1N1CCOCC1	-9.1	9.9	4099	0.2	2.9
COc1ccc(OC)c(NC(=O)Nc2cccc(Cn3cccn3)c2)c1	-2.2	8.8	21355*	-1.4	-2.1
O=C(O)c1cnn(-c2nc(-c3cccc(F)c3)cs2)c1C(F)(F)F	-0.4	4.7	4684	-1.2	-9.1
CC(C)c1nc2sc3c(=O)[nH]cnc3c2c2c1CCCC2	-4.1	67.8*	4592	0.7	-0.5
O=C(NC(NC(=S)Nc1cccc(Cl)c1)C(Cl)(Cl)Cl)OCc1ccccc1 (centres undefined)	-2.5	83.8*	10289	0.2	0.4
CCN(CC)CCn1c(=N)n(CCOc2ccccc2)c2ccccc21	-12.1	15.8	25371*	?	-9.6
SMILES	Anthrax LF prot	MazEF act	Bead autofluor	BoNT-A LC inh2	BoNT-F LC inh
Cc1cccc(OCC(=O)Nc2ccc(S(=O)(=O)Nc3onc(C)c3C)cc2)c1C	0.8	-19.2	5581	1.7	5.2
O=C(c1cccc(NS(=O)(=O)c2cccc(C(F)(F)F)c2)c1)N1CCOCC1	0.4	-12.1	5737	0.5	-6.0
CC(O)CNc1ccc([N+](=O)[O-])c2cccnc12 (centres undefined)	-1.5	5.7	2237	0.1	-4.0
CC1CN(C(=O)c2ccc(NS(=O)(=O)c3ccc(F)cc3)cc2)CC(C)O1 (centres undefined)	0.0	9.3	6670	-0.8	-4.2
COc1ccc(N2CCN(C(=O)C3CCC(Cn4c(=S)[nH]c5ccccc5c4=O)CC3)CC2)cc1 (centres undefined)	-8.1	-3.8	17035*	-1.6	-8.8
O=C1CCN(c2ncccc2[N+](=O)[O-])CC1	-2.0	10.9	4339	0.1	-4.4
COC(=O)c1sc(NC(=O)c2cc(-c3ccccc3)nc3ccccc23)c(C#N)c1C	-0.2	-7.7	2786	0.3	-0.4
O=C(COC(=O)C1CCN(S(=O)(=O)c2cccs2)CC1)c1cc2ccccc2o1	-8.9	59.7*	3568	1.3	5.3
O=C(O)Cn1nnnc1SCC(=O)Nc1ccccc1F	2.5	-3.9	4688	-0.3	3.3

Compound activity (PubChem)
